Molecules are shown by their SMILES. The panel holds about 79,000 compounds, 15% with a hit somewhere; the sample as a whole holds those more often. Unmarked numbers belong to inactive results. The source made the active and inactive calls. Cut-off read from the data, not from the text of the source: active = growth inhibition above about 70%; inactive = the rest.

One experiment in a line: NCI Yeast Anticancer Drug Screen. Data for the rad50 strain (AID 155).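 Note: 0% = growth of vehicle-only cultures of the same strain.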 Conditions: S. cerevisiae rad50 strain growth inhibition; at 50.0 µM; stronger effect = higher value. Summed up:
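A DNA repair-deficient yeast mutant serves as the test organism; compound-induced growth inhibition is calculated against vehicle-treated cells.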
For `Cc1nc(C(N)=S)sc1C(=O)CC(=O)C(=O)Nc1c(C(C)C)cccc1C(C)C`, the growth inhibition is -28.1%.
The same measure, in the same setting: as for `NC(CCNCCc1ccccc1)CNCCc1ccccc1` (stereo not given), the figure is 29.7%; as for `O=C(COc1ccc(Cl)c(Cl)c1)Nc1ccc(C(=O)CCl)cc1`, 6%.
Turning to `CCOC(=O)c1ccc(N[C@@H]2c3cc4c(cc3C(c3cc(OC)c(O)c(OC)c3)[C@H]3C(=O)OCC32)OCO4)cc1` (stereo not given in full), the growth inhibition is 85.6% (active).
On to `CC(Cc1nc2ccccc2[nH]1)Cc1nc2ccccc2[nH]1`, for which the growth inhibition is -7%.
On the same count and under the same terms, as for `CC1(c2ccc(C(O)c3ccccc3)s2)OCCO1` (stereo not given), the figure is 1.8%.
Regarding `O=C1c2ccccc2-c2ccc(N3C(=O)C=CC3=O)cc21`, the growth inhibition was 98.6% (active).
In the case of `O=NNc1nc2ncccc2cc1-c1ccccc1Cl`, the growth inhibition was -7.8%.
Same read-out and setting: as for `Cc1c(Cl)cccc1NC(=O)C(=O)C1C(=O)CC(C)(C)CC1=O`, the figure is 10.6%; as for `Cc1cccc(/C=N/Nc2ccc([N+](=O)[O-])cc2[N+](=O)[O-])c1C`, 11.2%; as for `O=C(O)C1Cc2nc[nH]c2CN1CO` (stereo not given), 6.1%.
`CN(C)CCNc1ccc(NCCN(C)C)c2c1C(=O)c1ncsc1C2=O`: the growth inhibition was -8.15%.
Same read-out and setting: as for `C=CCOC(=O)c1ccco1`, the figure is 5.6%; as for `CC1(C)CC(C)(OC(=O)c2ccccc2)N=N1` (stereo not given), 14.6%; as for `COC(=O)CCCc1ccc2c(c1)CC1(C2)Cc2cc3c(cc2C1)CCCC3`, -14.5%.
On the same count and under the same terms, as for `CCOC(=O)NC(=O)c1cn(CC(=O)NCC(=O)NCC(=O)NCCCN2CCN(CCCNC(=O)CNC(=O)CNC(=O)Cn3cc(C(=O)NC(=O)OCC)c(=O)[nH]c3=O)CC2)c(=O)[nH]c1=O`, the figure is -5%; as for `CC(=O)NC1C(OCC(=O)NCCNc2ccc([N+](=O)[O-])c3[nH]c4ccccc4c(=O)c23)C(O)C(CO)OC1(C)OCc1ccccc1` (stereo not given), -3.9%; as for `O=C(CCCl)OC1CCCC1`, 1.5%.
On to `CN(/N=C\c1ccc2ccccc2c1)C1=NCCN1`, for which the growth inhibition was 5.65%.
As for `C(=C\c1cc(-c2cc(/C=C/c3ccccc3)[nH]n2)n[nH]1)/c1ccccc1`, the growth inhibition is 6.15%.
Same read-out and setting: the result for `CCOC(=O)CCC(C(=O)c1cccnc1)c1ccccn1` (stereo not given) reads -4%; that for `COc1c(CO)cc(C)cc1CO`, 4.15%.
The same measure, in the same setting: as for `Cc1ccc(OCCNCCO)cc1`, the figure is 23.3%; as for `CCCCCCCCCCCCCCCCCC(CCCCCCCC)CCCCCCCC`, -5.15%; as for `CCCCCCn1cnc2c(=S)nc[nH]c21`, 24.6%.
Same read-out and setting: the result for `O=S(O)CCCCSSCC(O)CO` (stereo not given) reads 22.5%; that for `O=C1OC(c2cccc(Cl)c2)=N/C1=C\c1cc(Br)ccc1O`, 20.6%; that for `CC(CC#N)NC(=O)C1CCC(N)=N1` (stereo not given), -14.3%.
Regarding `CCCCCCCCCCCCCCCCS`, the growth inhibition was -2.15%.
Take `CCOC(=O)CC1(c2ccccc2)OC(=O)c2ccccc21` (stereo not given): the growth inhibition was 9.05%.
Regarding `NC(N)=NC(N)=Nc1ccccc1Br`, the growth inhibition was -20.9%.
On the same count and under the same terms, the result for `CN(C)c1nc(-c2ccccc2)c(Cc2ccccc2)c(=O)o1` reads -1.9%.
The same measure, in the same setting: as for `c1cc2c3c(c1)ccc1ccc4cccc(c4c13)O2`, the figure is -26.4%; as for `CC(C)CCC[C@@H](C)[C@H]1CC[C@H]2[C@@H]3CC[C@H]4C[C@H](N[C@@H]5CC[C@@]6(C)[C@@H](CC[C@@H]7[C@@H]6CC[C@]6(C)[C@@H]([C@H](C)CCCC(C)C)CC[C@@H]76)C5)CC[C@]4(C)[C@H]3CC[C@]12C`, 55.1%.
The same measure, in the same setting: the result for `O=C(N/N=C/c1cc(Br)cc(Br)c1O)c1ccccc1` reads 3.85%; that for `O=[N+]([O-])c1ccc(N=C/C=C/Nc2ccc([N+](=O)[O-])cc2)cc1`, 5%.
As to `CC(C)(/C=N\O)NO`, the growth inhibition is -14.8%.
Same read-out and setting: the result for `CC(=O)OC1CCC2(C)C(CCC3(C)C2CCC2C4C5OC(=O)C4(CCC5(C)C)CCC23C)C1(C)C` (stereo not given) reads -13%; that for `O=C1NC(=O)c2c1c1cnn(-c3ccccc3)c1n1cccc21`, 15.1%; that for `O=C1c2ccccc2-c2ccc(-n3c(=O)c4ccccc4c4ccccc4c3=O)cc21`, 28.6%.

The next experiment in a line: NCI Yeast Anticancer Drug Screen. Data for the mec2-1 strain (AID 157). Conditions: S. cerevisiae mec2-1 strain, at 50.0 µM, stronger effect = higher value. Summed up:
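Yeast mec2-1 mutant treated with compound. Readout: growth inhibition vs vehicle controls.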
As for `Cc1nc(C(N)=S)sc1C(=O)CC(=O)C(=O)Nc1c(C(C)C)cccc1C(C)C`, the growth inhibition was -41.6%.
Still for that read-out and setting: as for `NC(CCNCCc1ccccc1)CNCCc1ccccc1` (stereo not given), the figure is -11.6%; as for `O=C(COc1ccc(Cl)c(Cl)c1)Nc1ccc(C(=O)CCl)cc1`, 31.3%.
On the same count and under the same terms, the result for `CCOC(=O)c1ccc(N[C@@H]2c3cc4c(cc3C(c3cc(OC)c(O)c(OC)c3)[C@H]3C(=O)OCC32)OCO4)cc1` (stereo not given in full) reads 91.7% (active); that for `CC(Cc1nc2ccccc2[nH]1)Cc1nc2ccccc2[nH]1`, 17.4%.
Still for that read-out and setting: as for `CC1(c2ccc(C(O)c3ccccc3)s2)OCCO1` (stereo not given), the figure is 7.3%.
Take `O=C1c2ccccc2-c2ccc(N3C(=O)C=CC3=O)cc21`: the growth inhibition is 98.6% (active).
As to `O=NNc1nc2ncccc2cc1-c1ccccc1Cl`, the growth inhibition is -6.05%.
The same measure, in the same setting: the result for `Cc1c(Cl)cccc1NC(=O)C(=O)C1C(=O)CC(C)(C)CC1=O` reads 6.8%.
Still for that read-out and setting: as for `Cc1cccc(/C=N/Nc2ccc([N+](=O)[O-])cc2[N+](=O)[O-])c1C`, the figure is -6%; as for `O=C(O)C1Cc2nc[nH]c2CN1CO` (stereo not given), -8.8%.
Same read-out and setting: the result for `CN(C)CCNc1ccc(NCCN(C)C)c2c1C(=O)c1ncsc1C2=O` reads -0.8%.
On to `C=CCOC(=O)c1ccco1`, for which the growth inhibition was -6.3%.
The same measure, in the same setting: the result for `CC1(C)CC(C)(OC(=O)c2ccccc2)N=N1` (stereo not given) reads -11.1%; that for `COC(=O)CCCc1ccc2c(c1)CC1(C2)Cc2cc3c(cc2C1)CCCC3`, -20.4%.
Still for that read-out and setting: as for `CCOC(=O)NC(=O)c1cn(CC(=O)NCC(=O)NCC(=O)NCCCN2CCN(CCCNC(=O)CNC(=O)CNC(=O)Cn3cc(C(=O)NC(=O)OCC)c(=O)[nH]c3=O)CC2)c(=O)[nH]c1=O`, the figure is 2.4%; as for `CC(=O)NC1C(OCC(=O)NCCNc2ccc([N+](=O)[O-])c3[nH]c4ccccc4c(=O)c23)C(O)C(CO)OC1(C)OCc1ccccc1` (stereo not given), -39.9%; as for `O=C(CCCl)OC1CCCC1`, -9.8%.
The same measure, in the same setting: the result for `CN(/N=C\c1ccc2ccccc2c1)C1=NCCN1` reads 0.25%; that for `C(=C\c1cc(-c2cc(/C=C/c3ccccc3)[nH]n2)n[nH]1)/c1ccccc1`, 9.1%.
`CCOC(=O)CCC(C(=O)c1cccnc1)c1ccccn1` (stereo not given): the growth inhibition was -3.6%.
On the same count and under the same terms, as for `COc1c(CO)cc(C)cc1CO`, the figure is -0.5%; as for `Cc1ccc(OCCNCCO)cc1`, -11.4%; as for `CCCCCCCCCCCCCCCCCC(CCCCCCCC)CCCCCCCC`, 0.65%.
Still for that read-out and setting: as for `CCCCCCn1cnc2c(=S)nc[nH]c21`, the figure is 8.35%; as for `O=S(O)CCCCSSCC(O)CO` (stereo not given), 9.65%; as for `O=C1OC(c2cccc(Cl)c2)=N/C1=C\c1cc(Br)ccc1O`, 5.7%.
`CC(CC#N)NC(=O)C1CCC(N)=N1` (stereo not given): the growth inhibition is -18.2%.
The same measure, in the same setting: as for `CCCCCCCCCCCCCCCCS`, the figure is -16.4%; as for `CCOC(=O)CC1(c2ccccc2)OC(=O)c2ccccc21` (stereo not given), 13.2%; as for `NC(N)=NC(N)=Nc1ccccc1Br`, -19.5%.
Still for that read-out and setting: the result for `CN(C)c1nc(-c2ccccc2)c(Cc2ccccc2)c(=O)o1` reads -4.15%; that for `c1cc2c3c(c1)ccc1ccc4cccc(c4c13)O2`, -2.4%; that for `CC(C)CCC[C@@H](C)[C@H]1CC[C@H]2[C@@H]3CC[C@H]4C[C@H](N[C@@H]5CC[C@@]6(C)[C@@H](CC[C@@H]7[C@@H]6CC[C@]6(C)[C@@H]([C@H](C)CCCC(C)C)CC[C@@H]76)C5)CC[C@]4(C)[C@H]3CC[C@]12C`, 19.2%.
Still for that read-out and setting: as for `O=C(N/N=C/c1cc(Br)cc(Br)c1O)c1ccccc1`, the figure is -1.4%.
As to `O=[N+]([O-])c1ccc(N=C/C=C/Nc2ccc([N+](=O)[O-])cc2)cc1`, the growth inhibition is 0.7%.
On the same count and under the same terms, as for `CC(C)(/C=N\O)NO`, the figure is -20.4%; as for `CC(=O)OC1CCC2(C)C(CCC3(C)C2CCC2C4C5OC(=O)C4(CCC5(C)C)CCC23C)C1(C)C` (stereo not given), -23.9%.
Still for that read-out and setting: the result for `O=C1NC(=O)c2c1c1cnn(-c3ccccc3)c1n1cccc21` reads 4.35%.
On the same count and under the same terms, the result for `O=C1c2ccccc2-c2ccc(-n3c(=O)c4ccccc4c4ccccc4c3=O)cc21` reads -1.7%.

The record behind these values is PubChem BioAssay (NCI).
